WRN helicase inh: qHTS for Inhibitors of WRN Helicase; Potency, µM (series often up to 114 µM), usual class: inhibitors; AID 651768, 2012; Bifunctional 3'-5' exonuclease/ATP-dependent helicase WRN (Homo sapiens), Q14191; WRN helicase unwinding, fluorescent forked duplex, kinetic; hit rate 0.46% among 360,000; note: nearly all actives have a fitted effect of over 55% in size
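WRN at 20 nM final preincubated with compound 15 min at room temperature; reaction started with 100 nM fluorophore/quencher forked duplex oligonucleotide and 2 mM ATP final. Unwinding followed kinetically by red fluorescence (ex 525, em 598 nm).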
Pol kappa inh-1: qHTS for Inhibitors of Polymerase Kappa; Potency, µM (top dose mostly 107 µM), actives largely listed as inhibitors; purified Pol kappa, fluorescent DNA synthesis assay, 10 min; AID 588579, 2011; hit rate 0.53% among 400,000; DNA polymerase kappa (Homo sapiens), Q9UBT6
Target sequence (Q9UBT6 whole entry, looked up): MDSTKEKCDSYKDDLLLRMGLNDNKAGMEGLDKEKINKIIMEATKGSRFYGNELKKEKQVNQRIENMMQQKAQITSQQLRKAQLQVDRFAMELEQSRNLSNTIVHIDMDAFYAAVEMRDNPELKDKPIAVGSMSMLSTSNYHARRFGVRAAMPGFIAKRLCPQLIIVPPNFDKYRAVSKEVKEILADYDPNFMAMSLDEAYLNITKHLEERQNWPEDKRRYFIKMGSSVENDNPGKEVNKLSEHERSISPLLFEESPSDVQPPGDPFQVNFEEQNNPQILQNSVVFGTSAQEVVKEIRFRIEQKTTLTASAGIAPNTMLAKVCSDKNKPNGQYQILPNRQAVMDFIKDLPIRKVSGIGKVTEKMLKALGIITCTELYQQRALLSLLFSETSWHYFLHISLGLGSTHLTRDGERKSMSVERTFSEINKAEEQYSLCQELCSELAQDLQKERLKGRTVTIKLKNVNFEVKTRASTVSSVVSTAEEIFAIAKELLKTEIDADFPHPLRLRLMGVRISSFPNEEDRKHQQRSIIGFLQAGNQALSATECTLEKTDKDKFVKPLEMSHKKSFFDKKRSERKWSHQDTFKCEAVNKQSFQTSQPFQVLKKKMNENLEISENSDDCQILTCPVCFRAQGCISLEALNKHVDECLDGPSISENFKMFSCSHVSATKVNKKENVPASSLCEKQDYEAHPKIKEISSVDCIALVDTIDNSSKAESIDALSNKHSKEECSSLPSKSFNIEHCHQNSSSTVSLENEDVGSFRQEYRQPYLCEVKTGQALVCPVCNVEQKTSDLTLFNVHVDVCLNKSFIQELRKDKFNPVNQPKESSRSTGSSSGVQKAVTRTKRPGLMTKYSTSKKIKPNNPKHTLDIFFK
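10 nM Pol kappa was preincubated with compounds for 15 min at room temperature. Reaction started with 50 nM (final) substrate. Fluorescence read kinetically at 0 and 10 min.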
PI5P4Ka inh: qHTS for Inhibitors of phosphatidylinositol 5-phosphate 4-kinase (PI5P4K); AID 652105, 2013; PI5P4Kalpha enzyme, ADP-Glo luminescence, 60 min; active compounds read low; hit rate 1.2% among 330,000; max response, %; active = max response of -50% or lower; inconclusive = between -30% and -50%; inactive = -30% or higher; note: value at the top dose of about 77 µM
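PI5P4Kalpha ADP-Glo assay; 5 microM ATP final; 60 min RT reaction; HEPES pH 7.4/EGTA/CHAPS, 5% DMSO; controls lacking substrate or enzyme; luminescent end-point.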
Pol eta inh-1: qHTS for Inhibitors of Polymerase Eta | DNA polymerase eta (Homo sapiens), Q9Y253 | recombinant Pol eta, fluorescent DNA replication assay | Potency, µM (titrated, usually from 114 µM), usual class: inhibitors | hit rate 1.2% among 390,000
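Fluorescent replication assay: 50 nM final substrate added after a 15 min room-temperature compound preincubation with 10 nM enzyme. Signal taken at 0 min and again at 10 min.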
Pol beta inh: qHTS Assay for Inhibitors of DNA Polymerase Beta | Pol beta primer extension/strand displacement, fluorescence kinetic | Potency, µM (top dose mostly 114 µM), most hits filed as inhibitors | AID 485314, 2010 | hit rate 1.3% among 340,000
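Kinetic readout of DNA synthesis with strand displacement by Pol beta. Compound and 10 nM enzyme sit 15 min at room temperature; 50 nM substrate starts the reaction, read immediately and at 10 min.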
POLI inh: qHTS for Inhibitors of Polymerase Iota. DNA polymerase iota (Homo sapiens), Q9UNA4. Pol iota fluorescent replication assay, 10 min. Potency, µM (top dose mostly 115 µM), actives largely listed as inhibitors. hit rate 1% among 390,000. AID 588590, 2011
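Fluorescent replication assay read twice, at 0 min and 10 min after adding 50 nM (final) substrate. Enzyme (10 nM) and compounds were first incubated 15 min at room temperature; enzyme-free buffer wells were negative controls.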
PGK validate: qHTS for inhibitors of Phosphogylcerate Kinase: Hit Validation Screen. TbPGK coupled GAPDH assay, Kinase-Glo luminescence. hit rate 79% among 500. shares compounds with Pol kappa inh-1. Potency, µM (doses to about 57.5 µM), actives largely listed as inhibitors. AID 686980, 2013; note: nearly all actives have a fitted effect of over 65% in size
Pol iota confirm: qHTS for Inhibitors of Polymerase Iota: Confirmatory Assay for Cherry-picked Compounds. shares compounds with Pol kappa inh-1. AID 720496, 2013. hit rate 77% among 1,500. Pol iota primer extension, TAMRA/BHQ fluorescence. Potency, µM, hits mostly inhibitors
GALK inh confirm: Confirmation Assay for Inhibitors of Human Galactokinase (GALK); shares compounds with Pol eta inh-1; purified GALK, Kinase-Glo ATP depletion luminescence; Potency, µM (top dose mostly 115 µM), actives largely listed as inhibitors; hit rate 70% among 150; AID 2015, 2009
GALK redox cs: Confirmatory Assay for Inhibitors of Human Galactokinase (GALK): Phenol-HRP redox assay counterscreen; shares compounds with Pol eta inh-1; Phenol red-HRP H2O2 redox cycling, absorbance 600 nm; Potency, µM (highest dose often 115 µM), hits mostly inhibitors; hit rate 40% among 150
HEK293 viability: Secondary Assay for Inhibitors of Human Galactokinase (GALK): HEK-293 Cell Viability Assay | AID 2547, 2010 | hit rate 10% among 170 | Potency, µM (highest dose often 46.1 µM), usual class: inhibitors | shares compounds with Pol eta inh-1 | HEK-293 viability, ATP luminescence (CellTiter-Glo), 24/48 h
Pol kappa inh-2: qHTS for Inhibitors of Polymerase Kappa: Confirmatory Assay for Cherry-picked Compounds | shares compounds with Pol eta inh-1 | purified Pol-kappa, fluorescent strand-displacement substrate | Potency, µM, most hits filed as inhibitors | hit rate 76% among 920
Pol eta inh-2: qHTS for Inhibitors of Polymerase Eta: Confirmatory Assay for Cherry-picked Compounds; shares compounds with Pol eta inh-1; Pol eta primer extension, TAMRA/BHQ fluorescence, 10 min; Potency, µM, hits mostly inhibitors; hit rate 64% among 2,600; AID 720502, 2013
Numbers stand for hits; - = inactive; ? = inconclusive; . = no result given; [ ] = dose if it differs, or a comment. Compounds with a hit are over-represented: about 2.8% of the library has one in this group of screens. Unless noted, calls come from the whole dose curve; as a rule, active = well fitted curve in the direction sought with a large enough effect; inconclusive = small, poorly fitted or top-dose-only effect, or another doubt; inactive = no such curve, though single readings can be large; an effect the other way counts as inactive or inconclusive.

SMILES	WRN helicase inh	Pol kappa inh-1	PI5P4Ka inh	Pol eta inh-1	Pol beta inh	POLI inh	Pol iota confirm	Pol eta inh-2	others
Cc1nc(Nc2nc(-c3ccccc3)cc(=O)[nH]2)nc2ccccc12	-	-	-	?	.	-	.	?
COCc1cc(C)nc2c1C(=O)NC(c1ccc(C)cc1)N2Cc1ccccc1 (stereo not drawn)	.	-	.	-	?	-	.	.
O=C(NCCCN1CCN(c2cccc(Cl)c2)CC1)c1ccc2nc(Cc3ccccc3)oc2c1	.	-	.	-	-	-	.	.
O=C(O)Cc1ccc(NC(=O)c2ccc3c(c2)C(=O)N(Cc2ccco2)C3=O)cc1	40µM	?	-	4µM	-	11µM	60	24
CNC(=O)C1CCC(Cn2c(=O)c3sccc3n(CC(=O)Nc3cc(C)cc(C)c3)c2=O)CC1 (stereo not drawn)	.	-	.	-	-	-	.	.	PGK validate=-
O=C(CCN1C(=O)/C(=C\c2ccco2)SC1=S)Nc1ccc(C(=O)O)c(O)c1	50µM	20µM	-74	8.9µM	100µM	-	19	5.4	Pol kappa inh-2=4.7
O=c1oc(-c2ccc(O)c(O)c2)cc2cc(O)cc(O)c12	50µM	?	-66	10µM	.	28µM	.	54	Pol kappa inh-2=?
O=C(O)COn1c(-c2ccccc2)nc2ccc([N+](=O)[O-])cc21	-[11.6 µM]	?	?	18µM	35µM	?	.	?
Cc1nnc(N2C(=O)c3oc4ccccc4c(=O)c3C2c2ccco2)s1 (stereo not drawn)	?	?	-	?	20µM	?	?	?
Cc1cccc(OCC(=O)N/N=C/C=C/c2ccco2)c1	-	?	-76.0	?	35.5µM	?	.	?
Cc1ccc(S(=O)(=O)N(CC(=O)O)Cc2ccco2)cc1	-	?	-	18µM	?	28µM	67	19
O=c1oc2ccccc2c2oc3cc(O)c(O)cc3c12	45µM	5µM	-64	4.5µM	-	3.2µM	21	21	Pol kappa inh-2=67
O=C(O)/C=C/c1ccc([N+](=O)[O-])o1	-	?	-	20µM	?	25µM	30	24	PGK validate=4.6µM
O=c1c(O)cccc2cc(O)c(O)c(O)c12	4µM	0.89µM	-83	-	0.16µM	?	27	19	PGK validate=0.26µM;Pol kappa inh-2=24
Cc1ccc(C(=O)CSC2=C(C#N)C(c3ccco3)CC(=O)N2)c(C)c1 (stereo not drawn)	?	?	.	79µM	32µM	18µM	.	?
Cc1ccc(-c2nc3ccccc3[nH]2)cc1NC(=O)COc1ccc(Cl)cc1Cl	.	-	.	-	-	-	.	.
CC1(C)CC(=O)C2=C(C1)NC(Nc1nc3ccccc3o1)=NC2c1cccc(F)c1 (stereo not drawn)	.	-	.	.	.	-	.	.	HEK293 viability=-
COc1ccc(Nc2ccnc3ccccc23)cc1	-	-	?	-	-	-	.	.
Cc1nnc(SCC2=C(C(=O)O)N3C(=O)C(NC(=O)Cn4nc(C(F)F)c(Cl)c4C)C3SC2)s1 (stereo not drawn)	?	50.1µM	-	20µM	25.1µM	-	.	75.7
Cc1nonc1C(=O)N/N=C/c1ccc(O)c(O)c1	-	-	-	-	-	-	.	.
CCOC(=O)c1ccc(NC(=O)Cn2nnc(-c3ccc(C(F)(F)F)cc3)n2)cc1	.	-	.	-	-	-	.	.
CCC1CCCCN1C(=O)CCc1nnc(C2CCCCC2)o1 (stereo not drawn)	-	-	-	-	-	?	.	.
Cc1ccc(-c2cc(C(=O)NCc3ccccc3)c3c(-c4ccc(C)cc4)[nH]nc3n2)cc1	.	-	.	-	-	-	.	.
O=c1[nH]c(=S)[nH]c2c1C(c1ccc(F)cc1)OC(CCc1ccccc1)C2 (stereo not drawn)	-	.	-	.	.	.	.	.
CCN=c1scc(C)n1/N=C/c1ccc(O)c(O)c1O	22µM	22µM	-51	6.3µM	10µM	8.9µM	.	67
SMILES	WRN helicase inh	Pol kappa inh-1	PI5P4Ka inh	Pol eta inh-1	Pol beta inh	POLI inh	Pol iota confirm	Pol eta inh-2	others
COc1ccccc1/C=C1/SC(=S)N(CCC(=O)Nc2cccnc2)C1=O	-	-	-	-	-	-	.	.
O=C(O)C(c1ccccc1)N1C(=O)/C(=C\c2ccc(-c3ccccc3Cl)o2)SC1=S (stereo not drawn)	50µM	-	?	40µM	?	11µM	60	38	PGK validate=8.2µM;Pol kappa inh-2=11
CCCCN(C(=O)c1cc2c(s1)CCC2)c1c(N)n(CC(C)C)c(=O)[nH]c1=O	-[11.6 µM]	79µM	?	?	.	45µM	?	?
O=C1NC(=S)S/C1=C\C=C\c1ccc([N+](=O)[O-])o1	40µM	10µM	-96	2.2µM	?	2.2µM	2.7	4.8	PGK validate=2.6µM;Pol kappa inh-2=4.7
O=C(CSc1nc2ccccc2[nH]1)NC1CCCC1	?	?	-	40µM	14µM	?	.	?
O=C(O)c1cc(O)c2c(c1)C(=O)c1cc(O)cc(O)c1C2=O	?	22µM	-86	8.9µM	7.9µM	?	21	6
Cc1cccc(/C=C(\C(=O)O)c2ccc(S(=O)(=O)N3CCCC3)s2)c1	?	?	-	13µM	.	?	.	?	Pol kappa inh-2=34
CCCSc1nnc(NC(=O)CSc2sc3c(O)cc(=O)[nH]c3c2C#N)s1	10µM	20µM	-72	3.2µM	20µM	8.9µM	67	30	Pol kappa inh-2=11
